Measurements: PubChem BioAssay (NCATS)
Results filed as inconclusive are left out. A call without a number means that no potency is given here. Active and inactive are the calls of the source. The call rests on the fitted dose curve; in most records, active means well fitted inhibition curve with a large enough effect; inconclusive means small, poorly fitted or top-dose-only effect; inactive means flat fitted curve, though single readings scatter.

Assay: BET inhibitor-based combinations targeting novel dependencies in MECOM-rearranged (r) AML: AML-194 cell line (AID 2202237; further: nearly all actives have a fitted effect of over 40% in size)
Settings: AML-194 (MECOM-r AML) viability, CellTiter-Glo, 48 h; series mostly up to 46 µM
Procedure, shortened: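 Readout: CellTiter-Glo luminescence. Exposure: 48 h, 11 concentrations, 500 cells/well. Metric: AUC and within-line Z-AUC after DMSO/empty-well normalization.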
Potency means the concentration at half of the fitted maximal effect.

SMILES	Potency
NC(=O)[C@@H](CC1CC1)[C@@H](CCC(F)(F)F)C(=O)N[C@H]1N=C(c2ccccc2)c2cccc(F)c2NC1=O	inactive
O=C(NCC1CCOCC1)c1cnc(Nc2ccc(Cl)cc2Cl)nc1C(F)(F)F	inactive
O=C(O)CNC(=O)c1c(O)c2ccccc2n(Cc2ccccc2)c1=O	inactive
O=C(Oc1ccc([N+](=O)[O-])cc1)N1CCC(C(O)(c2ccc3c(c2)OCO3)c2ccc3c(c2)OCO3)CC1	inactive
CNC(=O)c1ccc(N2C(=S)N(c3ccc(C#N)c(C(F)(F)F)c3)C(=O)C23CCC3)cc1F	inactive
CC1(N2CCC(n3c([C@@H]4CCCNC4)nc4ccccc43)CC2)CCCCCCC1	26.3 µM (active)
COc1cc(C)[nH]c(=O)c1CNC(=O)c1c(C)n([C@H](C)C2CCOCC2)c2ccccc12	inactive
